# Bioassay records deposited in PubChem by National Center for Advancing Translational Sciences (NCATS).
# An excerpt weighted towards active compounds, which were near 6.9% of everything screened.
# MCF10A rereplic: induces DNA re-replication in MCF 10a normal breast cells. AID 624296. 2.9% of 350,000 active. Potency, µM (top dose mostly 46.1 µM), inactives show top-dose activity, positive = re-replication, actives largely listed as activators. MCF 10A DNA re-replication, Hoechst nuclear intensity, 48 h; further: potency means the concentration at half of the fitted maximal effect; % of control where 0% means no effect; nearly all actives have a fitted effect of over 50% in size
# Vif-APOBEC3F blk: inhibitors of Vif-A3F interaction | 0.2% of 390,000 active | Potency, µM (series often up to 46.1 µM), for the others: at the highest dose activity, negative = active | HeLa A3F-eYFP + Vif (tagged APOBEC3F with the HIV-1 protein that degrades it), YFP fluorescence increase; further: potency means the concentration at half of the fitted maximal effect; % of control where 0% means no effect; nearly all actives have a fitted effect of over 65% in size
#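 Fluorescence increase (Ex 488/Em 500-530) after overnight compound treatment at 37 deg C flags inhibition of Vif-driven A3F-eYFP loss in stable HeLa A3F-eYFP/Vif cells seeded overnight beforehand.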
# IL1B secr inh: inflammasome signaling inhibition, IL-1 beta readout; activity change, % at 57.5 µM; AID 743279; THP-1 LPS/ATP IL-1B secretion, AlphaLISA, 16 h; active compounds read low; 4.7% of 360,000 active; in the data active means activity change below about -50%; inconclusive means mostly about -30% to -49%; further: on the % scale 0 is the no-effect control and ±100 the full control effect
#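 THP-1 cells pretreated 1 hr with compounds (up to 57.5 uM final), then stimulated with LPS (250 ng/mL final) plus ATP (1.25 mM final); secreted IL-1B measured by AlphaLISA after 16 hr, decreased signal indicating inhibition.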
# Vif-APOBEC3G blk: inhibitors of Vif-APOBEC3G interaction; HeLa A3G-eYFP + Vif (tagged APOBEC3G with the HIV-1 protein that degrades it), YFP fluorescence, overnight; Potency, µM (series often up to 46.1 µM), for inactives: at the top dose activity, negative = active, hits mostly inhibitors; 0.076% of 410,000 active; AID 602310; further: potency means the concentration at half of the fitted maximal effect; on the % scale 0 is the no-effect control and ±100 the full control effect; nearly all actives have a fitted effect of over 60% in size
# Target sequence (Q9HC16 whole entry, looked up): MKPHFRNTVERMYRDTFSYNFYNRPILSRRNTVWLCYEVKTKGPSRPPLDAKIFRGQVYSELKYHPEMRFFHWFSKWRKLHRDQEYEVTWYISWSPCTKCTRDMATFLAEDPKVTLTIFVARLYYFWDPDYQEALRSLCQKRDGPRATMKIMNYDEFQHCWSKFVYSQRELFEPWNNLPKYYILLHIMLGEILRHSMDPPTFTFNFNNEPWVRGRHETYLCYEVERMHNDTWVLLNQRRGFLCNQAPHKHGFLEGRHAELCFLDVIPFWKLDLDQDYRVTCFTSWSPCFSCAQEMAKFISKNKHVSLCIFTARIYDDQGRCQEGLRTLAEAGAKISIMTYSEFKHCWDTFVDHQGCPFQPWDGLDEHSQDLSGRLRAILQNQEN
#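 Read-out is eYFP fluorescence (Ex 488/Em 500-530) from Vif-expressing HeLa A3G-eYFP cells; more signal means A3G escaped Vif-mediated degradation. Cells plated overnight, compound pinned in, incubated overnight at 37 deg C.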
# SW480 rerep: induces DNA re-replication in SW480 colon adenocarcinoma cells. SW480 DNA re-replication, Hoechst DNA content imaging, 48 h. Potency, µM (top dose mostly 46.1 µM), inactives show at the top dose re-replication activation, most hits filed as activators. 1.8% of 340,000 active. AID 624297; further: potency means the concentration at half of the fitted maximal effect; % of control where 0% means no effect; nearly all actives have a fitted effect of over 55% in size
#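 Image-based DNA-content assay: after two days of treatment, nuclei were labelled with the DNA dye Hoechst and imaged, and hits were compounds raising the count of nuclei showing high fluorescence intensity.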
# Giardia kill: Giardia lamblia killing. Giardia lamblia trophozoite viability. activity change, % at 7.66 µM, hits read low. 0.15% of 340,000 active; in the data active means activity change below about -80%; inconclusive means between about -30% and that limit;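 further: parasites exposed to compound for two days anaerobically before the ATP read; on the % scale 0 is the no-effect control and ±100 the full control effect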
#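 Luminescence from cellular ATP indicates surviving trophozoites (100 cells/well) following 48 hrs anaerobic compound treatment at 37 deg C; signal develops 15-30 min at room temperature.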
# Active calls of the source: *; ? = inconclusive; · = not tested or not shown. Unless noted, the call rests on the fitted dose curve; in most records, active means well fitted curve in the direction sought with a large enough effect; inconclusive means small, poorly fitted or top-dose-only effect, or another doubt; inactive means no such curve, though single readings can be large; an effect the other way counts as inactive or inconclusive.
SMILES,MCF10A rereplic,Vif-APOBEC3F blk,IL1B secr inh,Vif-APOBEC3G blk,SW480 rerep,Giardia kill
N#Cc1nc(Cl)c(Cl)c(NN)c1Cl,0%,-7%,-54*,-5%,-6%,9
COc1ccc(Br)cc1CN(C)C(=O)c1ccccc1SCC(=O)N1CCCC1,10%,-17%,-53*,-2%,-34%,-7
CCCCNC(=O)/C(=C\c1ccc([N+](=O)[O-])o1)NC(=O)c1ccccc1,-4%,3%,25,-14%,?,-101*
NCCCN(Cc1ccc(Cl)c(Cl)c1)c1ccc(Br)cn1,·,·,·,·,·,0
Cc1cc(-c2ccc(S(=O)(=O)Nc3cccc(C)c3C)s2)on1,·,-4%,·,-15%,·,·
CC1Cc2ccccc2N1S(=O)(=O)c1nnc(NC(=O)c2ccccc2Br)s1 (centres undefined),·,-5%,·,-1%,·,·
CC(C)(C)OC(=O)N1CCCC1C(=O)NC1COC2CC(n3cc(F)c(=O)[nH]c3=O)OC12 (centres undefined),·,·,·,-1%,·,3
COc1cc(NC(=O)CSc2nc(=O)n(CCCN3CCOCC3)c3c2CCC3)cc(OC)c1,-3%,3%,-8,-1%,-3%,6
CC1=CN2C(=N)/C(=C/c3cn(CCCOc4ccccc4C)c4ccccc34)C(=O)N=C2S1,22%,-9%,0,-3%,15µM*,-13
Oc1cccc(C(Nc2nccs2)c2ccc3cccnc3c2O)c1 (centres undefined),12µM*,?,-107*,-5%,?,5
CCN(CC)S(=O)(=O)c1ccc(NC(=O)c2ccc(N(C)S(C)(=O)=O)cc2)cc1,15%,-10%,-13,1%,-4%,2
COC(=O)Cc1ccc(NC(=S)NCc2cccc(OC)c2)cc1,13%,-4%,5,0%,2%,13
COC(=O)CC1(C(=O)OC)Oc2ccc(Br)cc2C(=O)N1c1cccc(Cl)c1Cl (centres undefined),?,5%,19,-16%,18µM*,12
Cc1cc(C)c(S(=O)(=O)ON2C(=O)c3ccccc3C2=O)cc1C,7.3µM*,-9%,-61*,-23%,?,5
COc1ccc(NC(=O)O/N=C/c2ccc(Br)cc2)cc1,?,-1%,-13,-1%,?,2
O=C(CC1C(=O)NCCN1Cc1cccc(F)c1)NC1CCC1 (centres undefined),-3%,-6%,-61*,3%,?,28
CCOC(=O)c1cccc(NC(=O)Cn2c(=O)c3cccn3c3ccccc32)c1,·,-21%,·,-16%,·,·
COC(=O)CC1Oc2ccccc2-n2cc(-c3ccc(Cl)cc3)nc21 (centres undefined),·,-4%,·,4%,·,·
C[C@H](NC(=O)c1nc[nH]c1C(=O)N1CCN(C(=O)OC(C)(C)C)CC1)C(=O)OC(C)(C)C,?,2%,15,-1%,-6%,-5
Cc1ccc(S(=O)(=O)N2CCOCC2)s1,8%,1%,3,1%,-1%,16
CC(=O)Oc1ccc(N2C(=O)c3cccc4c([N+](=O)[O-])ccc(c34)C2=O)cc1,?,22µM*,?,?,?,-9
CCOC(=O)N1CCN(C(=O)c2ccc3c(=O)n(Cc4ccc(Cl)cc4)c(=S)[nH]c3c2)CC1,?,0%,0,2%,-4%,-18
CC(=O)Nc1cccc(NC(=O)CSc2cn(CC(=O)N(C(C)C)C(C)C)c3ccccc23)c1,·,2%,·,0%,·,·
CCCN(CC(=O)Nc1cc(Cl)cc(Cl)c1)CC(=O)Nc1ccc(F)c(F)c1F,?,-9%,-97*,-23%,?,2
CN(C)C=NC(=O)c1ccc(N2CCN(c3ncc(C(F)(F)F)cc3Cl)CC2)cc1,15µM*,·,16,1%,-1%,-10
SMILES,MCF10A rereplic,Vif-APOBEC3F blk,IL1B secr inh,Vif-APOBEC3G blk,SW480 rerep,Giardia kill
O=C(Nc1ccc(N2CCN(c3ccc(F)cc3)CC2)c(C(=O)O)c1)c1ccccc1F,·,-2%,·,-4%,·,·
COc1ccc(/C=C2\CCC(C3CCCC3)C2=O)cc1Cn1nc(C)cc1C (centres undefined),9%,5%,4,4%,-3%,13
NC(=O)NNc1ncc(C(F)(F)F)cc1Cl,-7%,3%,-8,3%,?,-4
O=C(Nc1ccccc1Cl)C1CCCN(c2ncnc3c2nc2n3CCCCC2)C1 (centres undefined),?,-13%,-63*,-9%,9%,22
Cc1cccn2c(=O)c(C=O)c(N3CCSCC3)nc12,0%,-3%,-50*,-3%,5.8µM*,-3
O=C1COc2ccc(C(=O)CSc3nc4ccccc4c(=O)n3-c3ccc(Cl)c(Cl)c3)cc2N1,13µM*,10µM*,84,?,18µM*,-10
O=C(NC1CCCCCC1)c1ccc2c(c1)sc1nc(-c3ccccc3)cn12,·,5µM*,·,0%,·,·
COc1nc(N(c2ccccc2)c2ccccc2)nc(-n2ccnc2)n1,16µM*,0%,-3,0%,-5%,1
COc1ccc(C2=Nn3c(nnc3-c3ccccc3Cl)SC2)cc1OC1CCCC1,16µM*,0%,·,0%,21µM*,-3
O=C(O)[C@@H]1C[C@H](C(=O)O)N1,·,·,·,-6%,·,-7
Cc1ccc(-n2nc3c(SCCN4CCOCC4)nnc(C)c3c2C)cc1,?,25µM*,-25,?,-10%,-19
O=C(OCC(=O)N1CCOCC1)c1cc(S(=O)(=O)N2CCOCC2)c(Cl)cc1Cl,?,1%,-84*,0%,-11%,6
COc1cc(Cl)c(NS(=O)(=O)c2ccc3[nH]c(=O)ccc3c2)c(OC)c1,·,3%,·,-6%,·,·
O=C(O)c1ccccc1NS(=O)(=O)c1ccc(N/N=C/c2ccc(O)c(O)c2)c([N+](=O)[O-])c1,-3%,-8%,0,2%,-3%,-2
COc1ccc2oc(C(=O)Nc3nnc(C)s3)c(C)c2c1,14%,-4%,-29,-1%,7%,?
Oc1ccc(-c2nc3c4c(ncn3n2)-c2ccccc2CC42CCCC2)cc1,4.6µM*,2%,-1,1%,1%,1
Cn1c(=O)c2c(ncn2CC(=O)Nc2cccc(Cl)c2Cl)n(C)c1=O,·,3%,·,1%,·,·
Cc1nn(-c2cc(N3CCCCCC3)ccc2[N+](=O)[O-])c(=O)c2ccccc12,12%,-11%,-3,-1%,11%,2
Cc1cc2nc(-c3ccc(SCc4ccccn4)nc3)[nH]c2cc1C,?,-7%,-85*,?,?,-6
O=C(c1ccccc1)C(CCc1ccccn1)CCc1ccccn1,6%,1%,-16,-7%,2%,3
CC(C)(C)n1ncc2c(=O)n(Cc3cc(Cl)ccc3Cl)cnc21,·,·,·,2%,·,·
